# The supplement of paper PMC10981050
# Where “and” joins values, the source holds several entries; their conditions need not be identical. Identical values can stand only once. Counter-ions that a name gives are not always drawn.
# System: K562
# Test: cell viability relative to vehicle control; higher = less cytotoxic
# Details: 10 µM; SRSF2 genotype: SRSF2 P95H/wt
# In short: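 After removal of identity-inconsistent compounds, the Selleck bioactive, kinase and epigenetic probe libraries were screened on CRISPR-edited mutant clones and isogenic wild-type clones of four leukaemia lines. Plates were 384-well, each well holding 2000 cells in 50 µL medium and receiving a single 10 µM acoustically dispensed dose. CellTiter-Glo luminescence was read 48 h later, after the supernatant was taken off. Genedata Screener was used to express viability as percent of the on-plate vehicle control.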
row,Structure (SMILES),cell viability
1,CC1(C)CCC[C@](C)([C@H]2CC[C@]3(C)[C@@H]2[C@H](O)C[C@@H]2[C@@]4(C)CC[C@H](O)C(C)(C)[C@@H]4[C@@H](O)C[C@]23C)O1 [Panaxatriol],105% and 99.1%
2,COc1cc2c(cc1OC)[C@@H]1Cc3ccc(OC)c(OC)c3CN1CC2 [Tetrahydropalmatine hydrochloride],89.6% and 96.5%
3,CCCCCCCCOc1ccccc1C(=O)Nc1ccc(C(=O)OCC[N+](C)(CC)CC)cc1 [Otilonium Bromide],78.5% and 92%
4,CC(CCc1ccccc1)NCC(=O)c1ccc(O)c(C(N)=O)c1 (centres undefined) [Labetalone hydrochloride],92.1% and 89.7%
5,COC1(c2sc3c(N4CCOCC4)nc(-c4cnc(N)nc4)nc3c2C)COC1,40.8% and 45.4%
6,CC(=O)N1CCN(c2ccc(OCC3COC(Cn4ccnc4)(c4ccc(Cl)cc4Cl)O3)cc2)CC1 (centres undefined) [Ketoconazole],56.2% and 70.5%
7,CC(C)=CCOc1ccc(/C=C/C(=O)c2ccc(OCC=C(C)C)cc2OCC(=O)O)cc1 [Sofalcone],100% and 101%
8,CC(C)=CCC[C@](C)(O[C@@H]1O[C@H](CO)[C@@H](O)[C@H](O)[C@H]1O)[C@H]1CC[C@]2(C)[C@@H]1[C@H](O)C[C@@H]1[C@@]3(C)CC[C@H](O)C(C)(C)[C@@H]3[C@@H](O[C@@H]3O[C@H](CO)[C@@H](O)[C@H](O)[C@H]3O[C@@H]3O[C@@H](C)[C@H](O)[C@@H](O)[C@H]3O)C[C@]12C [Ginsenoside Re],103% and 101%
9,CC(=O)c1cc2c(o1)C(=O)c1ccccc1C2=O [Napabucasin],0.4% and 0.37%
10,C/C=C(\C)C(=O)OC1c2c(ccc3ccc(=O)oc23)OC(C)(C)C1OC(=O)/C(C)=C/C (centres undefined) [Praeruptorin B],83.5% and 92.2%
11,CN(C)CCCNC(=O)c1ccc(-c2cc(O)c3ncccc3c2)cc1,55% and 32.1%
12,O=c1ncccn1[C@@H]1O[C@H](CO)[C@@H](O)[C@H]1O [Zebularine],90.9% and 85.1%
13,C/C=C(/C)C(=O)OC(C)(C)[C@@H]1Cc2c(ccc3ccc(=O)oc23)O1 [Columbianadin],99.8% and 97.1%
14,CCc1c(C(=O)NCCc2ccc(N3CCCCC3)cc2)[nH]c2ccc(Cl)cc12,107% and 104%
15,COc1cccc(-c2cc(=O)c3ccccc3o2)c1N,95.9% and 95.1%
16,CC/C=C(\C(=O)N[C@@H]1C(=O)N2C(C(=O)OCOC(=O)C(C)(C)C)=C(COC(N)=O)CS[C@H]12)c1csc(N)n1 [Cefcapene Pivoxil Hydrochloride],101% and 102%
17,CO/N=C(\C(=O)N[C@@H]1C(=O)N2C(C(=O)OCOC(=O)C(C)(C)C)=C(/C=C\c3scnc3C)CS[C@H]12)c1csc(N)n1 [Cefditoren pivoxil],103% and 99.7%
18,COc1cc2c(=O)c(-c3ccc(O)cc3)coc2cc1O [Glycitein],97.5% and 92.1%
19,S=c1nc[nH]c2nc[nH]c12 [6-Mercaptopurine (6-MP) Monohydrate],70.9% and 60.5%
20,COc1ccccc1C(=O)Nc1cc2c(cc1N1CCCC1)n(C)c(=O)n2C,91.5% and 100%
21,C[C@H]1[C@H](C)CC[C@]2(C(=O)O[C@@H]3O[C@H](CO[C@@H]4O[C@H](CO)[C@@H](O[C@@H]5O[C@H](C)[C@H](O)[C@@H](O)[C@H]5O)[C@H](O)[C@H]4O)[C@@H](O)[C@H](O)[C@H]3O)CC[C@]3(C)C(=CC[C@@H]4[C@@]5(C)C[C@@H](O)[C@H](O)[C@@](C)(CO)[C@@H]5CC[C@]43C)[C@H]12 [Asiaticoside],102% and 105%
22,O=C1N=C(N2CCOCC2)CN1c1ccc(Cl)cc1,107% and 99%
23,Cc1ncc(COP(=O)(O)O)c(C=O)c1O [Pyridoxal phosphate],103% and 104%
24,COc1c(N2C[C@@H]3CCCN[C@@H]3C2)c(F)cc2c(=O)c(C(=O)O)cn(C3CC3)c12 [Moxifloxacin],94.1% and 92.9%
25,C=CC(=O)Nc1cccc(Nc2nc(Nc3ccc(OCCOC)cc3)ncc2F)c1,66.8% and 79.5%
26,COC(=O)N[C@H](C(=O)N1CCC[C@H]1c1ncc(-c2ccc(-c3ccc(-c4cnc([C@@H]5CCCN5C(=O)[C@@H](NC(=O)OC)C(C)C)[nH]4)cc3)cc2)[nH]1)C(C)C [Daclatasvir Digydrochloride],79.2% and 78.8%
27,Cc1coc2c1C(=O)C(=O)c1c-2ccc2c(C)cccc12 [Tanshinone I],66.7% and 48.1%
28,CC(C)=CCCC(C)=CCCC(C)=CCCC(C)=CCC1=C(C)C(=O)c2ccccc2C1=O [Vitamin K2],93.6% and 95.4%
29,C=CC(=O)N1CCC(Oc2cc3c(Nc4ccc(Cl)c(Cl)c4F)ncnc3cc2OC)CC1 [Poziotinib (HM781-36B)],56% and 63.7%
